Records with an inconclusive call do not appear. Values without a mark were called inactive. Activity calls are given as the source filed them. Calls come from the whole dose curve; as a rule, active = well fitted cell-killing curve with a large enough effect; inconclusive = small, poorly fitted or top-dose-only effect, or effect the other way; inactive = no such curve, though single readings can be large or run the other way. Non-standard residues stand in square brackets, D forms with d. Residues, ends and D or L forms follow the SMILES beside them. *: point of attachment. Nva = CCC[C@H](N)C(=O)O; Cbz = O=C(OCc1ccccc1)*
Assay: Quantitative High-Throughput drug screen in 47 multiple myeloma cell lines against the NCATS MIPE library collection: Karpas417_ECACC cell viability assay (AID 1918961)
Conditions: Karpas417 myeloma viability, CellTiter-Glo ATP luminescence, 48 h; viability (% of DMSO): at 45.8 µM (top of the series)
Text: PI: Beverly A. Mock Ph.D.
Laboratory of Cancer Biology and Genetics,
Center for Cancer Research, National Cancer Institute,
National Institute of Health, Bethesda, Maryland
Drug resistance and disease progression are common in multiple myeloma (MM) patients, underscoring the need for new therapeutic combinations. […] We hypothesized that effective combinations would reduce MYC expression and enhance p16 activity. […] These preclinical data identify potentially useful drug combinations for evaluation in drug-resistant MM and reveal potential mechanisms of combined drug sensitivity.
Described herein is the primary MIPE qHTS used to cherrypick compounds. Validated compounds were then further tested for potential synergistic activiy.
[1] Peat TJ, Gaikwad SM, Dubois W, Gyabaah-Kessie N, Zhang S, Gorjifard S, Phyo Z, Andres M, Hughitt VK, Simpson RM, Miller MA, Girvin AT, Taylor A, Williams D, D'Antonio N, Zhang Y, Rajagopalan A, Flietner E, Wilson K, Zhang X, Shinn P, Klumpp-Thomas C, McKnight C, Itkin Z, Chen L, Kazandijian D, Zhang J, Michalowski AM, Simmons JK, Keats J, Thomas CJ, Mock BA. Drug combinations identified by high-throughput screening promote cell cycle transition and upregulate Smad pathways in myeloma. Cancer Lett. 2023 Aug 1;568:216284. doi: 10.1016/j.canlet.2023.216284. Epub 2023 Jun 24. PMID: 37356470; PMCID: PMC10408729.
SEQUENCE No. (e.g., 1, 2, 3, etc.); […] (e.g., Cells, Incubation, Reagent, etc.); VALUE and DESCRIPTION.
1; Cells; 5 uL; white, solid bottom 1536-well Greiner assay plate.
2; Compounds; 23 nL; Kalypsis pin tool (Wako USA) equipped with a 1536-well pin head to transfer to the assay plates.
3; Incubation; 48 hours; 37C incubation.
4; Reagent;5uL; CellTiter Glo (Promega).
5; Detector; 425V; Luminescence; Viewlux PerkinElmer.
NOTES (numbers refer to Sequence numbers above)
1. The cell-based screening methods employed in this study were like those previously published. Briefly, the corresponding myeloma cell lines were screened in 1,536-well plates with 500 cells, 5-uL per well for inhibition of cell viability (assessed by measuring ATP levels with CellTiterGlo).
2. NCATS MIPE 4.0 library of approved and investigational drugs were added using the Kalypsis pin tool. Wells treated with DMSO only for 100% viability and media only wells for 0% viability were used as controls.
3. The assay plates were covered and incubated for 48 hours in a 37C, 5% CO2 incubator with controlled humidity.
4. After 48 hours, CellTilter-GloTM luminescent substrate mix (Promega) reagent was added to the assay plate and plates we incubated for 5 min at room temperature.
5. Signal was measured as median relative luminescence units on a ViewLux (PerkinElmer) multiplate reader.
[1] Heske CM, Davis MI, Baumgart JT, Wilson K, Gormally MV, Chen L, Zhang X, Ceribelli M, Duveau DY, Guha R, Ferrer M, Arnaldez FI, Ji J, Tran HL, Zhang Y, Mendoza A, Helman LJ, Thomas CJ. Matrix Screen Identifies Synergistic Combination of PARP Inhibitors and Nicotinamide Phosphoribosyltransferase (NAMPT) Inhibitors in Ewing Sarcoma. Clin Cancer Res. 2017 Dec 1;23(23):7301-7311. doi: 10.1158/1078-0432.CCR-17-1121. Epub 2017 Sep 12. PMID: 28899971; PMCID: PMC6636827.
Potency is the fitted concentration of half-maximal effect.

| SMILES | Potency | viability (% of DMSO) |
| --- | --- | --- |
| C#Cc1cccc(Nc2ncnc3cc(OCCOC)c(OCCO)cc23)c1 | 526 nM (active) |  |
| CN(C)c1ccc(C(=O)NCCCCCCC(=O)NO)cc1 | 132 nM (active) |  |
| Nc1ccc(C(=O)Nc2cccc(-c3nc(N4CCOCC4)c4oc5ncccc5c4n3)c2)cn1 | 526 nM (active) |  |
| CC(C)N1[N]C(=C2C=c3cc(O)ccc3=N2)c2c(N)ncnc21 | 33.2 nM (active) |  |
| CC1(C)[C@H](O[C@H]2O[C@H](C(=O)O)[C@@H](O)[C@H](O)[C@H]2O[C@@H]2O[C@H](C(=O)O)[C@@H](O)[C@H](O)[C@H]2O)CC[C@@]2(C)[C@H]1CC[C@]1(C)[C@H]2C(=O)C=C2[C@H]3C[C@@](C)(C(=O)O)CC[C@]3(C)CC[C@]21C |  | 147% |
| COC(=O)C=CC(=O)OC | 4180 nM (active) |  |
| CC(=O)ON=C1C(c2c(O)[nH]c3cc(Br)ccc23)=Nc2ccccc21 | 5260 nM (active) |  |
| OCCNC1CCCc2c1[nH]c1ccc(-c3ccccc3)cc21 (stereo not given) | 10500 nM (active) |  |
| O=C(Nc1cc2cc[nH]c2cn1)c1ccccc1 | 2960 nM (active) |  |
| CC(=O)O[C@H]1C[C@@H]2CC[C@H]3[C@H]4C[C@H]([N+]5(C)CCCCC5)[C@@H](OC(C)=O)[C@@]4(C)CC[C@@H]3[C@@]2(C)C[C@H]1N1CCCCC1 |  | 162% |
| C=CC(=O)N1CCc2ccc(-n3c(=O)ccc4cnc5ccc(-c6cnn(C)c6)cc5c43)cc21 | 935 nM (active) |  |
| CCOC(=O)C=C[C@H](C[C@@H]1CCNC1=O)NC(=O)[C@@H](CC(=O)[C@@H](NC(=O)c1cc(C)on1)C(C)C)Cc1ccc(F)cc1 |  | 106% |
| O=C(C=Cc1ccc(CN(CCO)CCc2c[nH]c3ccccc23)cc1)NO | 105 nM (active) |  |
| c1cc(N[C@@H]2CCNC2)nc(-c2cnc3ccc(-c4cn[nH]c4)cn23)c1 | 4690 nM (active) |  |
| CCC[C@@H](C=O)NC(=O)[C@H](CC(C)C)NC(=O)[C@H](CC(C)C)NC(=O)OCc1ccccc1 (Cbz-Leu-Leu-[Nva]-aldehyde) | 296 nM (active) |  |
| CC(=O)OC[C@@H]1O[C@@H](n2ccc(=O)[nH]c2=O)[C@H](OC(C)=O)[C@H]1OC(C)=O |  | 132% |
| CC(C=CC(=O)NO)=C[C@@H](C)C(=O)c1ccc(N(C)C)cc1 | 105 nM (active) |  |
| O=C1CSC(=O)N1C(CCc1ccncc1)COc1ccc(-c2cccc([N+](=O)[O-])c2)cc1 (stereo not given) | 46.9 nM (active) |  |
| CCNC(=O)c1cc2c(-c3cc(OCCN4CCCC4)c(Cl)cc3Cl)nc(N)nc2s1 | 590 nM (active) |  |
| CN(C)CC(=O)N1CCC(c2ccc(NC(=O)c3ncc(C#N)[nH]3)c(C3=CCCCC3)c2)CC1 | 2350 nM (active) |  |

| SMILES | Potency | viability (% of DMSO) |
| --- | --- | --- |
| COc1cc2c(cc1O)CCC1C2CC[C@@]2(C)C1CC[C@@H]2O (stereo not given in full) |  | 84.1% |
| OC[C@H]1OC(O)C[C@@H](O)[C@H]1O (stereo not given in full) |  | 208% |
| CC(O)(C#Cc1ccc2c(c1)N(c1nc(N)ncc1Cl)CC2)c1nccs1 (stereo not given) | 4690 nM (active) |  |
| C[C@H]1COc2c(N3CCN(C)CC3)c(F)cc3c(=O)c(C(=O)O)cn1c23 |  | 172% |
| COc1ccc2c(c1OC)C(=O)OC2[C@H]1c2c(cc3c(c2OC)OCO3)CCN1C (stereo not given in full) | 2090 nM (active) |  |
| CN1CCCN(C(=O)c2cccc(-c3ccc(C=C4C(=O)Nc5ccc(Cl)cc54)o3)c2)CC1 | 3720 nM (active) |  |
| Nc1nc(N)c2nc(-c3cccc(O)c3)c(-c3cccc(O)c3)nc2n1 | 1320 nM (active) |  |
| NC(=O)Nc1cc(-c2ccc(CN3CCOCC3)cc2)sc1C(N)=O | 83.3 nM (active) |  |
| NC(=O)c1ncn([C@@H]2O[C@H](CO)[C@@H](O)[C@@H]2O)c1N |  | 205% |
| CNC(=O)c1cccc(-c2ccc3c(N4CCOC[C@H]4C)nc(N4CCOC[C@H]4C)nc3n2)c1 | 52.6 nM (active) |  |
| NS(=O)(=O)OC[C@@H]1C[C@@H](n2ccc3c(N[C@H]4CCc5ccccc54)ncnc32)C[C@H]1O |  | 136% |
| CCS(=O)(=O)Nc1ccc2[nH]c(O)c(C(=Nc3ccc(CN4CCCCC4)cc3)c3ccccc3)c2c1 | 105 nM (active) |  |
| CN1CCc2c(c3ccccc3n2Cc2ccc(C(=O)NO)cc2)C1 | 20900 nM (active) |  |
| CC(=O)NCC(=O)N1[C@H]2CC[C@H]1c1cc(Nc3ncc(C(F)(F)F)c(NC4CCC4)n3)ccc12 | 118 nM (active) |  |
| CC(C)Oc1ccc(C(=O)N[C@H](CNC(=O)CN(C)C)Cc2ccc(-c3cn4cccc([C@H](C)O)c4n3)cc2)cc1Cl |  | 205% |
| C[C@@H](Oc1ccc2[nH]nc(C=Cc3cnn(CCO)c3)c2c1)c1c(Cl)cncc1Cl |  | 177% |
| Cc1cnc(NC(=O)Nc2cc(Br)c(C)cc2OC[C@@H]2CNCCO2)cn1 |  | 73.4% (active) |
| CC(=O)[C@]1(O)Cc2c(O)c3c(c(O)c2[C@@H](O[C@H]2C[C@H](N)[C@@H](O)[C@H](C)O2)C1)C(=O)c1ccccc1C3=O | 2350 nM (active) |  |
| Cc1cnc(Nc2ccc(N3CCN(C)CC3)cc2)nc1Nc1cccc(S(=O)(=O)NC(C)(C)C)c1 | 372 nM (active) |  |
| O=C1NC(O)CCN1[C@@H]1O[C@H](CO)[C@H](O)[C@H]1O (stereo not given in full) |  | 135% |

From PubChem BioAssay (NCATS)
